From PubChem BioAssay
LGR2 inh: blocks bursicon-induced cAMP signaling via Drosophila LGR2. HEK293 LGR2, CRE-luciferase, bursicon-stimulated, 4 h. inhibition, % at 9.99 µM. 380,000 compounds, 0.35% hits. AID 720647;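 active = drop in luminescence signal, shown as inhibition above about 50% in the replicate tests, limit read from the data, passing the limit was not always enough; inconclusive = probably only some replicates passing the limit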;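 also: agonist challenge used bursicon conditioned medium at about half maximal strength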
TROY NFkB inh: blocks TROY-dependent signaling in reporter cells. Q293 LMP1-TROYcd NF-kB luciferase reporter, 4 h. inhibition, % at 10 µM. 360,000 compounds, 0.98% hits;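 active = compounds whose plate-normalised and pattern-corrected inhibition of the luciferase reporter signal at the single screening dose is 50% or more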
TWEAK-Fn14 inh: TWEAK-Fn14 signaling inhibition. TWEAK-stimulated Fn14 reporter cells, luciferase luminescence, 8 h. inhibition, % at 10 µM. 360,000 compounds, 2% hits; in the data active = inhibition above about 50%
TRPM1 prom inh: inhibitors of MITF-driven TRPM1 promoter in melanoma cells | SK-MEL-5 TRPM1 promoter luciferase, 24 h | 330,000 compounds, 0.83% hits | inhibition, % at 12.5 µM;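 active = mean inhibition across replicates of 60% or more, whatever share of single replicates reaches that level; inconclusive = some that reach 60%, reason not given; inactive = mean inhibition across replicates below 60%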
MITF TRPM1 HTS: increases MITF-driven TRPM1 promoter luciferase signal. activation, % at 12.5 µM. AID 588334. 300,000 compounds, 0.75% hits. SK-MEL-5 TRPM1-promoter luciferase, 24 h; % of positive control, neutral wells = 0;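 active = mean activation of at least 80% with every replicate also reaching 80%; inconclusive = mean reaches 80% but some replicate falls short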;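 also: 0% = neutral control wells and 100% = parthenolide positive control wells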
LMP1 NFkB inh: Epstein-Barr LMP1 NF-kappaB reporter inhibition | LMP1-induced NF-kappaB luciferase reporter cells, luminescence | inhibition, % at 12.5 µM | 350,000 compounds, 0.69% hits | AID 504558; in the data active = inhibition above about 41%; inconclusive = no clear call, values can overlap the other calls;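 also: 0% = neutral control wells and 100% = reference inhibitor control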
* hit, by the source's call; ? = inconclusive; nt = no result given. Compounds with a hit are over-represented: about 3% of the library has one in this group of screens.

SMILES	LGR2 inh	TROY NFkB inh	TWEAK-Fn14 inh	TRPM1 prom inh	MITF TRPM1 HTS	LMP1 NFkB inh
O=C(CF)N(O)c1ccc(C=Cc2ccccc2)cc1	58.3*	25.2	-3.1	-19.1	20.4	87.9*
Nc1ccc2ccc3cccc[n+]3c2c1	11.0	1.8	1.6	-10.3	nt	-9.6
Oc1cc(O)cc(/C=C/c2ccc(O)cc2O)c1	nt	-63.5	-32.3	-94.9	94.3*	-0.9
CCCN1[C@@H]2Cn3c(ccc(-c4ccc(F)cc4)c3=O)[C@H]1[C@@H](C(=O)OC)[C@@H]2CO	-10.1	nt	nt	nt	nt	nt
Cc1cccc(CN2CCN(Cc3ccc(Cl)cc3)CC2)c1	nt	4.6	19.6	-8.5	5.6	84.1*
O=C(Cc1ccccn1)N1CCCCN2[C@H](CO)[C@H](c3ccc(-c4ccc(F)cc4)cc3)[C@H]2C1	2.6	nt	nt	nt	nt	nt
CCOC(=O)c1c(C)n(Cc2ccc3c(c2)OCO3)c2ccc(O)cc12	nt	-1.0	13.4	-32.2	nt	-9.3
CC(C)NC(=O)N1[C@@H]2Cn3c(ccc(-c4cccc(C(=O)N(C)C)c4)c3=O)[C@H]1[C@@H](C(=O)O)[C@@H]2CO	0.9	nt	nt	nt	nt	nt
COc1ccc(C=C2C(=O)NC(=S)NC2=O)cc1	-4.7	-2.5	-1.1	5.8	-0.1	-2.3
O=C(Cc1ccccc1)N1CCN(Cc2ccccn2)CC1	19.9	-31.8	92.3*	3.9	-3.0	3.9
COC(=O)[C@H]1[C@H](CO)[C@H]2Cn3c(ccc(C4=CCCCC4)c3=O)[C@@H]1N2CCc1ccccc1	-6.7	nt	nt	nt	nt	nt
COC(=O)[C@@H]1[C@@H](CO)[C@@H]2Cn3c(ccc(C4=CCCCC4)c3=O)[C@H]1N2CC1CCCCC1	13.1	nt	nt	nt	nt	nt
CN1C2CCC1/C(=C/c1ccccn1)C(=O)/C2=C\c1ccccn1	101.6*	41.6	100.3*	96.8*	-96.6	92.6*
C/C=C/c1ccc(C2[C@@H]3CN(Cc4cocn4)C[C@H]2N3)cc1 (stereo partly specified)	3.5	nt	nt	nt	nt	nt
CCOC(=O)[C@]12Cc3cc(C)ccc3[C@H]1N(C)C(=O)c1ccccc12	12.6	5.5	11.9	nt	nt	nt
C[n+]1c(-c2ccccc2)c2cc(N)ccc2c2ccc(N)cc21	78.6*	-0.1	9.2	61.6*	-59.0	-0.3
O=C1NC2C(=CC(O)C(O)C2O)c2cc3c(c(O)c21)OCO3 (stereo unspecified)	106.3*	83.5*	94.7*	88.1*	nt	95.2*
CCOC(=O)[C@]12Cc3cc(OC)ccc3[C@H]1N(C(C)C)C(=O)c1cc(OC)ccc12	?	51.6*	-7.6	nt	nt	nt
COc1ccc(CNCCc2c(C)[nH]c3ccc(OC(F)(F)F)cc23)c(OC)c1	-2.3	12.2	11.1	92.2*	-92.3	20.9
Cc1nn(Cc2ccccc2Cl)c(Cl)c1C(=O)OCC(=O)NC(=O)NC1CCCCC1	5.7	-23.4	27.0	-0.1	-2.9	1.7
Cc1ccccc1-n1c(/C=C/c2ccccn2)nc2ccccc2c1=O	-19.6	-1.9	-10.6	10.2	-3.9	-5.5
COC(=O)[C@H]1[C@H](CO)[C@H]2Cn3c(ccc(C4=CCCCC4)c3=O)[C@@H]1N2C(=O)CC1CC1	2.3	nt	nt	nt	nt	nt
COc1cc(/C=C/c2nc3ccccc3c(=O)n2-c2cccc(O)c2)ccc1O	4.8	11.7	49.4	-3.1	4.1	-1.5
O=C1NC2C(O)C(O)C(O)C(O)C2c2cc3c(c(O)c21)OCO3 (stereo unspecified)	102.8*	81.0*	98.9*	72.1*	-72.4	92.1*
COc1cc(/C=C/c2nc3ccccc3c(=O)n2-c2ccccc2O)ccc1O	1.6	18.3	56.4*	3.2	-0.4	0.6
SMILES	LGR2 inh	TROY NFkB inh	TWEAK-Fn14 inh	TRPM1 prom inh	MITF TRPM1 HTS	LMP1 NFkB inh
O=C(Cc1ccccc1)N1CCN(Cc2ccc(Cl)cc2)CC1	16.8	7.5	1.3	3.5	nt	-8.9
O=C1NC2C(=CC(O)C(O)C2O)c2cc3c(cc21)OCO3 (stereo unspecified)	104.7*	79.3*	99.7*	67.5*	-68.5	78.4*
Cc1ccc(OC(=O)N(C)C[C@H]2OCc3ccccc3-c3c(n(C)c4ccccc34)C(=O)N([C@@H](C)CO)C[C@H]2C)cc1	7.3	nt	nt	nt	nt	nt
Cc1ccc2[nH]c(C)c(CCNCc3cccnc3)c2c1	3.2	-8.8	6.3	8.0	-5.2	-2.9
Cc1c2ccncc2c(C)c2c1[nH]c1ccccc12	nt	-8.3	-31.6	89.0*	-89.1	11.2
CCOC(=O)[C@]12Cc3cc(Cl)ccc3[C@H]1N(CC(=O)OC)C(=O)c1ccccc12	nt	29.5	79.8*	nt	nt	nt
O=C(Cc1ccccn1)N1CCCCN2[C@H](C1)[C@@H](c1ccc(C#Cc3ccccc3)cc1)[C@@H]2CO	-8.1	nt	nt	nt	nt	nt
CCOC(=O)[C@]12Cc3cc(Cl)ccc3[C@H]1N(C(C)C)C(=O)c1ccccc12	73.0*	39.9	78.3*	nt	nt	nt
Cc1nn(CC(C)C)c(Cl)c1C(=O)NC1CCC(C)CC1 (stereo unspecified)	10.9	-36.6	5.0	-94.7	95.6*	-48.3
O=C(N/N=C/c1c(O)n(C2CCCCC2)c(=S)[nH]c1=O)c1ccccc1O	7.8	-21.3	-60.5	10.7	-7.9	42.1*
CCOC(=O)[C@]12Cc3cc(Cl)ccc3[C@H]1N(C)C(=O)c1ccccc12	21.3	9.8	1.1	nt	nt	nt
Cc1ccc(OC(=O)N(C)C[C@@H]2OCc3ccccc3-c3c(n(C)c4ccccc34)C(=O)N([C@H](C)CO)C[C@@H]2C)cc1	-4.0	nt	nt	nt	nt	nt
COc1ccc2[nH]c(C)c(CCNCc3cc(OC)c(OC)c(OC)c3)c2c1	-7.5	4.9	-10.2	10.1	-5.1	-1.1
CC(C)(C)c1cc(O)ccc1O	11.6	nt	nt	nt	nt	nt
COC(=O)[C@H]1[C@H](CO)[C@H]2Cn3c(ccc(-c4ccccc4OC)c3=O)[C@@H]1N2Cc1ccccc1	-6.5	nt	nt	nt	nt	nt
CN1[C@@H](CO)[C@@H]2c3ccccc3NC[C@@H]21	-6.8	nt	nt	nt	nt	nt
COc1ccc2[nH]c(C)c(CCNCc3cc(OC)c4c(c3)OCO4)c2c1	-9.0	64.1*	20.1	-9.7	10.8	13.4
COC(=O)[C@@H]1[C@@H](CO)[C@@H]2Cn3c(cccc3=O)[C@@H]2N1CC1CC1	30.6	nt	nt	nt	nt	nt
Cc1c(NS(=O)(=O)c2ccccc2)ccc([N+](=O)[O-])c1Cl	35.2	59.5*	46.0	10.4	-5.8	7.6
C[C@@H]1CN([C@@H](C)CO)C(=O)c2c(c3ccccc3n2C)-c2ccccc2CO[C@@H]1CN(C)C(=O)Oc1ccccc1	-4.6	nt	nt	nt	nt	nt
CCCC#Cc1ccc([C@H]2[C@H]3CN(C(=O)Cc4ccccn4)CCCCN3[C@H]2CO)cc1	10.2	nt	nt	nt	nt	nt
C[C@@H]1CN(C2CCC(C#N)(c3ccc(F)cc3)CC2)CC[C@]1(C(=O)O)c1ccccc1 (stereo partly specified)	nt	-0.3	0.8	5.0	-1.9	79.0*
c1ccc2c(c1)[nH]c1cnccc12	-3.6	-0.4	-7.5	-5.3	7.1	-4.7
O=C1NC(=S)NC(=O)C1=Cc1cccc2cc3ccccc3cc12	4.0	-28.1	0.4	97.6*	-97.2	7.3
COC(=O)[C@@H]1[C@@H](CO)[C@@H]2Cn3c(cccc3=O)[C@H]1N2C(=O)C1CC1	-14.0	nt	nt	nt	nt	nt
